Source: PubChem BioAssay (EPA / NIEHS)
“And” between values parts separate entries of the source, which are not always exact repeats. Equal values may be shown once. More than one record can exist for a structure, and the calls need not agree. The source made the active and inactive calls. How the source made its calls: active means hit-call score of the fitted dose curve at least 0.9, where 1 is the maximum; inactive means score below 0.9.

Tests used:
[1] = read-out: Human Leukocyte Antigen - DR isotype (HLADR), HLA-DRA (gene 3122); test: BSK_CASM3C_HLADR: BioMAP Diversity Plus: CASM3C Assay for Human Leukocyte Antigen - DR isotype (HLADR) Biomarker Activity (AID 2283043); conditions: primary human coronary artery smooth muscle cells; actives raise or lower the signal;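 further: cell-surface HLA-DR protein level quantified by ELISA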
[2] = read-out: Macrophage colony-stimulating factor (MCSF), CSF1 (gene 1435); test: BSK_CASM3C_MCSF: BioMAP Diversity Plus: CASM3C Assay for Macrophage colony-stimulating factor (MCSF) Biomarker Activity (AID 2283044); conditions: primary human coronary artery smooth muscle cells; actives raise or lower the signal;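 further: M-CSF protein amount quantified by ELISA after 24 h exposure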
[3] = read-out: Low-density lipoprotein receptor (LDLR), LDLR (gene 3949); test: BSK_CASM3C_LDLR: BioMAP Diversity Plus: CASM3C Assay for Low-density lipoprotein receptor (LDLR) Biomarker Activity (AID 2283045); conditions: primary human coronary artery smooth muscle cells; actives raise or lower the signal;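 further: LDLR protein level on the cell surface quantified by ELISA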
[4] = read-out: Monocyte Chemoattractant Protein-1 (MCP1), CCL2 (gene 6347); test: BSK_CASM3C_MCP1: BioMAP Diversity Plus: CASM3C Assay for Monocyte Chemoattractant Protein-1 (MCP1) Biomarker Activity (AID 2283046); conditions: primary human coronary artery smooth muscle cells; actives raise or lower the signal;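 further: MCP-1 level quantified by ELISA 24 h after dosing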
[5] = BSK_CASM3C_Proliferation: Cell Proliferation Assessment in the BioMAP Diversity Plus: CASM3C Assay (AID 2283047); conditions: primary human coronary artery smooth muscle cells;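 further: sulforhodamine B total protein stain as relative cell number at 560 nm; sub-confluent cells exposed 48 h before staining; fitted both ways against DMSO so gain or loss of cell number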
[6] = read-out: Monokine induced gamma interferon (MIG), CXCL9 (gene 4283); test: BSK_CASM3C_MIG: BioMAP Diversity Plus: CASM3C Assay for Monokine induced gamma interferon (MIG) Biomarker Activity (AID 2283048); conditions: primary human coronary artery smooth muscle cells; actives raise or lower the signal;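 further: MIG protein level measured by ELISA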
[7] = read-out: serum amyloid A (SAA), SAA1 (gene 6288); test: BSK_CASM3C_SAA: BioMAP Diversity Plus: CASM3C Assay for serum amyloid A (SAA) Biomarker Activity (AID 2283049); conditions: primary human coronary artery smooth muscle cells; actives raise or lower the signal;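 further: SAA protein level quantified by ELISA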
[8] = BSK_CASM3C_SRB: Viability Assessment in the BioMAP Diversity Plus: CASM3C Assay (AID 2283050); conditions: primary human coronary artery smooth muscle cells;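 further: total protein by SRB staining as cytotoxicity measure in parallel cultures; cells exposed to compound for 24 h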
[9] = read-out: Thrombomodulin, THBD (gene 7056); test: BSK_CASM3C_Thrombomodulin: BioMAP Diversity Plus: CASM3C Assay for Thrombomodulin Biomarker Activity (AID 2283051); conditions: primary human coronary artery smooth muscle cells; actives raise or lower the signal;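 further: thrombomodulin protein level measured by ELISA 24 h after dosing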
[10] = read-out: Tissue Factor, F3 (gene 2152); test: BSK_CASM3C_TissueFactor: BioMAP Diversity Plus: CASM3C Assay for Tissue Factor Biomarker Activity (AID 2283052); conditions: primary human coronary artery smooth muscle cells; actives raise or lower the signal;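 further: cell surface tissue factor protein level read by ELISA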

Measured: AC50

Cc1oc(-c2ccccc2)nc1CCOc1ccc(C[C@H](Nc2ccccc2C(=O)c2ccccc2)C(=O)O)cc1
inactive: [6] | [7] | [9] | [10]
active: [1] 34.6 µM | [2] 30.8 µM | [3] 4.87 µM | [4] 32.4 µM | [5] 31.8 µM | [8] 32.3 µM

CC(C)(C)c1cccc(C(C)(C)C)c1O
active: [10] 20 µM
inactive: all other assays above

NCC(F)(F)C(F)(F)C(F)(F)C(F)(F)C(F)(F)C(F)(F)C(F)(F)F
inactive: all assays above

CCCCCCCCOC(=O)CCCCCCCCC(=O)OCCCCCCCC
inactive: all assays above

CCCCC(CC)COC(=O)CCCCC(=O)OCc1ccccc1 (centres undefined)
inactive: all assays above

O=C(O)c1ccccc1C(c1ccc(O)cc1)c1ccc(O)cc1
inactive: all assays above

OCCC(F)(F)C(F)(F)C(F)(F)C(F)(F)C(F)(F)C(F)(F)C(F)(F)C(F)(F)F
active: [1] 20 µM and 27.5 µM and 18.9 µM | [2] 38.6 µM and 30 µM | [3] 58.8 µM and 55.4 µM | [4] 48.6 µM and 47.4 µM | [5] 20 µM and 22.5 µM and 21.8 µM | [6] 46.4 µM and 46.8 µM | [7] 43 µM and 37.9 µM | [8] 48.7 µM and 40.5 µM | [10] 30 µM and 18.4 µM
inactive: [2] | [3] | [4] | [6] | [7] | [8] | [9] | [10]

Oc1cccc(O)c1
inactive: all assays above

CN1CCC[C@H]1c1cccnc1
inactive: all assays above

CCc1nn(C2CCCCC2)c2cc(C3(C#N)CCC(C(=O)O)CC3)ccc12 (centres undefined)
inactive: [7] | [8] | [9] | [10]
active: [1] 4.52 µM | [2] 0.657 µM | [3] 1.47 µM | [4] 7.23 µM | [5] 4.09 µM | [6] 13.1 µM

CC[C@H](C)[C@@H](C(=O)O)n1sc2ccccc2c1=O
inactive: all assays above

NC(=O)N(O)[C@@H]1C=C[C@H](Oc2cccc(Oc3ccc(F)cc3)c2)C1
active: [1] 3.95 µM | [5] 7.17 µM | [9] 9.41 µM
inactive: all other assays above

CCCCCCC(=O)O
inactive: all assays above

CCCCOCCO
inactive: all assays above

C[C@@H]1C[C@H]2[C@@H]3CCC4=CC(=O)C=C[C@]4(C)[C@@]3(F)[C@@H](O)C[C@]2(C)[C@@]1(O)C(=O)COP(=O)(O)O
inactive: [1] | [3] | [5] | [6] | [8] | [9] | [10]
active: [2] 29.4 nM and 113 nM and 217 nM | [4] 141 nM and 1.58 µM and 720 nM | [5] 0.163 µM | [7] 54.4 nM and 105 nM and 155 nM | [9] 29.4 nM and 100 nM | [10] 122 nM and 674 nM

O=C(O)Cc1cc(I)c(Oc2cc(I)c(O)c(I)c2)c(I)c1
inactive: all assays above

COc1ccc([N+](=O)[O-])cc1N
inactive: all assays above

O=c1c(-c2ccc(O)cc2)coc2cc(O)ccc12
inactive: all assays above

CCCCC(CC)COC(=O)CCCCC(=O)OCC(CC)CCCC (centres undefined)
inactive: all assays above

CCCCCCCCCCCCCC[N+](C)(C)C
active: [1] 5.99 µM | [2] 4.57 µM | [3] 8.07 µM | [4] 5.83 µM | [5] 5.31 µM | [6] 11.8 µM | [7] 2.89 µM | [8] 5.35 µM | [9] 5.06 µM | [10] 5.36 µM

NC(=O)N1C(=O)C(C(=O)c2cc(Cl)cs2)c2cc(F)c(Cl)cc21 (centres undefined)
active: [1] 14.1 µM | [4] 7.46 µM | [5] 27.4 µM | [8] 23.8 µM
inactive: all other assays above

CCCCCCCCC(=O)O
inactive: all assays above

CC#C[C@]1(O)CC[C@H]2[C@@H]3CCC4=CC(=O)CCC4=C3[C@@H](c3ccc(N(C)C)cc3)C[C@@]21C
active: [5] 31.1 µM | [8] 31.8 µM
inactive: all other assays above

OCCC(F)(F)C(F)(F)C(F)(F)C(F)(F)C(F)(F)C(F)(F)F
active: [5] 44.3 µM
inactive: [1] | [2] | [3] | [4] | [5] | [6] | [7] | [8] | [9] | [10]

CCOC(=O)CC(O)(CC(=O)OCC)C(=O)OCC
inactive: all assays above

CCCCCCCCCCCCc1ccccc1S(=O)(=O)O
inactive: all assays above

CC(C)CCCCCCOC(=O)CCCCC(=O)OCCCCCCC(C)C
inactive: all assays above

OC1CCC(C2CCCCC2)CC1 (centres undefined)
inactive: all assays above

ClC1=C(Cl)C(Cl)(Cl)C(Cl)=C1Cl
inactive: [9]
active: [1] 4.27 µM | [2] 6.59 µM | [3] 5.87 µM | [4] 7.68 µM | [5] 2.76 µM | [6] 7.3 µM | [7] 6.33 µM | [8] 7.64 µM | [10] 1.92 µM

CC(=O)CC(C)(C)O
inactive: all assays above

c1ccc2c(c1)ccc1ccccc12
inactive: all assays above

C=C(C)C(=O)OCCC(F)(F)C(F)(F)C(F)(F)C(F)(F)C(F)(F)C(F)(F)F
inactive: [1] | [2] | [3] | [4] | [5] | [6] | [7] | [8] | [9] | [10]
active: [1] 20 µM | [3] 12.1 µM | [5] 13.5 µM
